Reference: the supplement of paper PMC8387472
Where a name gives a salt, the structure may show the parent alone. ± gives the standard deviation of the averaged measurements.

The molecules below were run on mESC LDLR-Dup GFP reporter (SpCas9 MH-deletion repair) (assay: fraction of GFP+ cells relative to DMSO control (fold change); higher = more MH-deletion repair to in-frame LDLR (or more editing)). Conditions: 2 µM; 7 days post-transfection.

`CN1CCN(c2c(F)cc3c(=O)c(C(=O)O)cn4c3c2OCN4C)CC1` [Marbofloxacin] and `NC1CCN(c2c(F)cc3c(=O)c(C(=O)O)cn(C4CC4)c3c2Cl)C1` (stereo not given) [Clinafloxacin] are within error of each other in “fraction of GFP+ cells” value: 1.19 ± 0.59 for the first, 0.685 ± 0.25 for the second.

First: CC1=C(/C=C/C(C)=C/C=C/C(C)=C/C(=O)O)C(C)(C)CCC1 [Tretinoin]
Second: CO[C@@H]1[C@@H](OC(N)=O)[C@@H](O)[C@H](Oc2ccc3c(O)c(NC(=O)c4ccc(O)c(CC=C(C)C)c4)c(=O)oc3c2C)OC1(C)C [Novobiocin Sodium]
The “fraction of GFP+ cells” value of the first is lower: 0.923 ± 0.026 for the first, 1.09 ± 0.072 for the second.

First: C=CC(=O)N1C/C(=C\c2ccc([N+](=O)[O-])cc2)C(=O)/C(=C/c2ccc([N+](=O)[O-])cc2)C1
Second: O=C(Nc1ccncc1)c1cc([N+](=O)[O-])ccc1Cl
The “fraction of GFP+ cells” value of the first is lower: 0.723 ± 0.13 for the first, 1.74 ± 0.44 for the second.

`C[C@@H](CN1CC(=O)NC(=O)C1)N1CC(=O)NC(=O)C1` [Dexrazoxane HCl (ICRF-187, ADR-529)] and `O=C(O)c1cn(C2CC2)c2cc(N3CCNCC3)c(F)cc2c1=O` [Ciprofloxacin] are within error of each other in “fraction of GFP+ cells” value: 1.05 ± 0.24 for the first, 1.01 ± 0.28 for the second.

Going from `Nc1ncnc2c1ncn2[C@@H]1O[C@H](CO)[C@@H](O)[C@@H]1O` [Vidarabine] to `O=c1[nH]c(=O)n([C@H]2C[C@H](O)[C@@H](CO)O2)cc1C(F)(F)F` [Trifluridine], the “fraction of GFP+ cells” value rises from 1.26 ± 0.36 to 2.69.

`COc1ccc(Cn2ccc3ccc(C(=O)NO)cc32)cc1` and `CN1CCc2c(c3ccccc3n2Cc2ccc(C(=O)NO)cc2)C1` [Tubastatin A HCl] are within error of each other in “fraction of GFP+ cells” value: 0.5 ± 0.072 for the first, 0.623 ± 0.15 for the second.

Going from `Oc1cccc(-c2nc(N3CCOCC3)c3oc4ncccc4c3n2)c1` to `Cn1cc(C(=O)Nc2ccc3c(c2)OCCO3)c2ccccc2c1=O`, the “fraction of GFP+ cells” value rises from 0.542 ± 0.15 to 1.33 ± 0.53.

First: Cn1cc(-c2cnn3c(N)c(Br)c([C@@H]4CCCNC4)nc23)cn1
Second: Cc1cnc(NC(=O)Nc2cc(Br)c(C)cc2OC[C@@H]2CNCCO2)cn1
The “fraction of GFP+ cells” value of the first is lower: 0.689 ± 0.069 for the first, 1.14 ± 0.08 for the second.

`O=P(O)(O)C(O)(Cn1ccnc1)P(=O)(O)O` [Zoledronic Acid Monohydrate] and `NC(=O)c1cccnc1` [Nicotinamide (Vitamin B3)] are within error of each other in “fraction of GFP+ cells” value: 1.07 ± 0.25 for the first, 1.74 ± 0.82 for the second.

`Cc1ccc(S(=O)(=O)c2ccc([N+](=O)[O-])o2)cc1` and `Nc1nc(Nc2ccc(S(N)(=O)=O)cc2)nn1C(=O)c1c(F)cccc1F` are within error of each other in “fraction of GFP+ cells” value: 1.39 ± 0.46 for the first, 1 ± 0.15 for the second.

`Cn1cc(/C=C/C(=O)c2cccc(F)c2)cc1/C=C/C(=O)NO` and `O=C(NO)c1cccc(C(=O)NCCc2ccccc2)c1` are within error of each other in “fraction of GFP+ cells” value: 0.876 ± 0.1 for the first, 0.743 ± 0.17 for the second.

`O=S(=O)(N=Cc1c(O)ccc2ccccc12)c1cccs1` and `O=C(Nc1ccccc1-c1cn2c(CN3CC[C@@H](O)C3)csc2n1)c1ccc2ccccc2c1` are within error of each other in “fraction of GFP+ cells” value: 1.15 ± 0.65 for the first, 1.45 ± 0.4 for the second.

`CN(C)c1nc(N(C)C)nc(N(C)C)n1` [Altretamine] and `Nc1nc2n[nH]nc2c(=O)[nH]1` [Azaguanine-8] are within error of each other in “fraction of GFP+ cells” value: 1.41 ± 0.41 for the first, 1.43 ± 0.23 for the second.

`CS(=O)(=O)OCCCCOS(C)(=O)=O` [Busulfan] and `CCCC(CCC)C(=O)O` [Valproic acid sodium salt (Sodium valproate)] are within error of each other in “fraction of GFP+ cells” value: 1.36 ± 0.93 for the first, 0.849 ± 0.18 for the second.

`CC(C)(O)[C@@H]1CC[C@](C)([C@H]2[C@@H](O)C[C@@]3(C)[C@@H]4C[C@H](O)[C@H]5C(C)(C)[C@@H](O)CC[C@@]56C[C@@]46CC[C@]23C)O1` [Cycloastragenol] and `CO[C@H]1/C=C/O[C@@]2(C)Oc3c(C)c(O)c4c(O)c(c5c(nc6cc(C)ccn65)c4c3C2=O)NC(=O)/C(C)=C\C=C\[C@H](C)[C@H](O)[C@@H](C)[C@@H](O)[C@@H](C)[C@H](OC(C)=O)[C@@H]1C` [Rifaximin] are within error of each other in “fraction of GFP+ cells” value: 0.966 ± 0.08 for the first, 0.938 ± 0.38 for the second.

`Nc1nc(=O)c2c([nH]1)NC[C@H](CNc1ccc(C(=O)N[C@@H](CCC(=O)O)C(=O)O)cc1)N2C=O` [Calcium Levofolinate] and `Nc1nc(=O)c2nc(CNc3ccc(C(=O)N[C@@H](CCC(=O)O)C(=O)O)cc3)cnc2[nH]1` [Folic acid] are within error of each other in “fraction of GFP+ cells” value: 1.1 ± 0.47 for the first, 1.24 ± 0.46 for the second.

First: CN1CCN(Cc2ccc(NC(=O)Nc3ccc(Oc4ccnc(N)n4)cc3)cc2C(F)(F)F)CC1
Second: O=C(Nc1ccc(Cl)cc1)C1CCCN(C(=O)c2cccc(-c3ccco3)c2)C1 (stereo not given)
The “fraction of GFP+ cells” value of the first is lower: 0.335 ± 0.13 for the first, 0.756 ± 0.13 for the second.

`C#CCC(Cc1cnc2nc(N)nc(N)c2n1)c1ccc(C(=O)N[C@@H](CCC(=O)O)C(=O)O)cc1` (stereo not given in full) [Pralatrexate] and `Cc1ccc(C(=O)OCc2ccc([C@@H](CN)C(=O)Nc3ccc4cnccc4c3)cc2)c(C)c1` are within error of each other in “fraction of GFP+ cells” value: 1.43 ± 0.46 for the first, 1.71 ± 0.5 for the second.

`O=C(O)c1cc2cccc([N+](=O)[O-])c2[nH]1` and `O=C(O)c1cc(=O)[nH]c(=O)[nH]1` [Orotic acid (6-Carboxyuracil)] are within error of each other in “fraction of GFP+ cells” value: 1.04 ± 0.19 for the first, 0.847 ± 0.26 for the second.

`CC(C)(Oc1ccc(CCNC(=O)c2ccc(Cl)cc2)cc1)C(=O)O` [Bezafibrate] and `COc1cccc2c1c(O)c(C(=O)N(C)c1ccc(C(F)(F)F)cc1)c(=O)n2C` [Tasquinimod] are within error of each other in “fraction of GFP+ cells” value: 1.52 ± 0.58 for the first, 0.837 ± 0.12 for the second.
